Test results as given in PubChem BioAssay (NCI).
About 79,000 compounds went through this panel and 15% of them were active in at least one assay; those are over-represented in the sample as a whole. Active and inactive are the calls of the source. No stated cut-off is given here; in the data, active means growth inhibition above about 70%; inactive means the rest.

Experiment: NCI Yeast Anticancer Drug Screen. Data for the sgs1 strain (AID 173);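 further: 0% = growth of vehicle-only control cultures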
Details: S. cerevisiae sgs1 mutant, hits give high values
Procedure: Growth inhibition of yeast strains with defined genetic alterations is measured as a screen for potential anti-cancer activity. Selected strains with alterations in DNA damage repair or cell cycle control were exposed to compounds and growth inhibition was measured relative to vehicle treated controls. The strain used in this assay is sgs1

Measured: growth inhibition

CCCCCCCCCCCCNC(C)=O
inactive: at 1.2 µM -2% | at 3.7 µM -3% | at 11.0 µM -3% | at 33.0 µM -4% | at 100.0 µM 43%

O=C(O)C1CC(c2ccccc2)=NN1c1ccccc1 (stereo not given)
inactive: at 1.2 µM -29% | at 3.7 µM -34% | at 11.0 µM -16% | at 33.0 µM 20%
active: at 100.0 µM 96%

Cc1c2cc[n+](Cc3ccc(I)cc3)cc2c(C)c2c1[nH]c1ccccc12
active: at 11.0 µM 96% | at 33.0 µM 97% | at 100.0 µM 96%
inactive: at 1.2 µM 42% | at 3.7 µM 27%

CC1=NOC(=O)/C1=C/c1ccc2c(c1)OCO2
inactive: at 1.2 µM 1% | at 3.7 µM 1% | at 11.0 µM 10% | at 33.0 µM 19% | at 100.0 µM 23%

CN(C)CCNC(=O)c1cccc2c1Oc1c(cccc1[N+](=O)[O-])O2
inactive: at 1.2 µM -10% | at 3.7 µM 2% | at 11.0 µM -1% | at 33.0 µM 2% | at 100.0 µM 48%

COC1=C(OC)C(=O)C(Sc2ccc3ccccc3c2)=CC1=O
inactive: at 1.2 µM -25% | at 3.7 µM -17% | at 11.0 µM 23%
active: at 33.0 µM 93% | at 100.0 µM 93%

O=C1C=C(Cl)C(=O)N1c1cccc(Cl)c1
active: at 3.7 µM 95% | at 11.0 µM 99% | at 33.0 µM 100% | at 100.0 µM 99%
inactive: at 1.2 µM 21%

CNC(=O)OCc1c(COC(=O)NC)c(-c2ccc(Cl)c(Cl)c2)n2c1SCC2
inactive: at 1.2 µM -1% | at 3.7 µM -1% | at 11.0 µM 1% | at 33.0 µM 12%
active: at 100.0 µM 72%
